Reference: PubChem BioAssay (NCATS)
Inconclusive results are not listed. Calls of active or inactive are those of the source. Calls follow the shape of the dose curve; as a rule, active = well fitted curve in the direction sought with a large enough effect; inconclusive = small, poorly fitted or top-dose-only effect, or another doubt; inactive = no such curve, though single readings can be large; an effect the other way counts as inactive or inconclusive.

Columns and labels:
[1] = target: Calcium and integrin-binding protein 1 (Homo sapiens) (UniProt Q99828); experiment: Primary qHTS for Identification of Calcium Integrin Binding Protein 1 (CIB1) Competitor (AID 1508620);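 also: GST tagged CIB1 binding a fluorescein labelled alphaIIb integrin peptide tracer; top concentration of the series differs between compounds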
Method in brief: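 CIB1-GST (1 uM final) and compound incubated 15 min at room temperature before adding FITC-alphaIIb peptide tracer (100 nM final). Competition for binding read by fluorescence polarization (ex 480, em 540) after another 15 min at room temperature.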

[2] = Primary qHTS for inhibitors of nuclear receptor binding SET domain protein 2 (NSD2) in an isogenic RCH-ACV NSD2 p.E1099K mutant (9B) (AID 1645876); also: nearly all actives have a fitted effect of over 70% in size
[3] = Primary qHTS for inhibitors of nuclear receptor binding SET domain protein 2 (NSD2) in an RCH-ACV wild type WT cells (2C) (AID 1645877); also: nearly all actives have a fitted effect of over 70% in size
% is scaled to controls: 0 for no effect and ±100 for the full control effect.

Chain of Calcium and integrin-binding protein 1 (Homo sapiens) (Q99828 whole entry, looked up): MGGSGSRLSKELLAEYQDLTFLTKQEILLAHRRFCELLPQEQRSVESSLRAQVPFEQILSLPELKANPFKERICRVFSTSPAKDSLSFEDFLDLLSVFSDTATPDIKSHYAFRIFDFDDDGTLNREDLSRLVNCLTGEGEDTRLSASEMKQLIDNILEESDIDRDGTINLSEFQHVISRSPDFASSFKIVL

COc1cc(CO)cc(OC)c1O[C@@H]1O[C@H](CO)[C@@H](O)[C@H](O)[C@H]1O
inactive: Potency [1] | Potency [2] | Potency [3]

OCC1=C[C@@H](O)[C@@H]2C=CO[C@@H](O[C@@H]3O[C@H](CO)[C@@H](O)[C@H](O)[C@H]3O)[C@H]12
inactive: Potency [1] | Potency [2] | Potency [3]

O=C(/C=C/c1ccc(O)cc1)O[C@@H]1C[C@@](O)(C(=O)O)C[C@@H](O)[C@@H]1O
inactive: Potency [1] | Potency [2] | Potency [3]

COc1cc(O)cc(O[C@@H]2O[C@H](CO)[C@@H](O[C@@H]3OC[C@](O)(CO)[C@H]3O)[C@H](O)[C@H]2O)c1OC
inactive: Potency [1] | Potency [2] | Potency [3]

CC(C)=CCC[C@](C)(O[C@@H]1O[C@H](CO[C@@H]2O[C@@H](CO)[C@H](O)[C@H]2O[C@@H]2OC[C@@H](O)[C@H](O)[C@H]2O)[C@@H](O)[C@H](O)[C@H]1O)[C@H]1CC[C@]2(C)[C@@H]1[C@H](O)CC1[C@@]3(C)CC[C@H](O[C@@H]4O[C@H](CO)[C@@H](O)[C@H](O)[C@H]4O[C@@H]4O[C@H](CO)[C@@H](O)[C@H](O)[C@H]4O)C(C)(C)C3CC[C@]12C (stereo partly drawn)
inactive: activity change, negative = inhibition [1] -3.93% [at 12.4 µM] | activity change, negative = viability loss [2] -9.17% [at 9.23 µM] | activity change, negative = cell killing [3] -15.6% [at 9.23 µM]

CC1=C2CC3C(CCC3(C)O)C(C)(O)CC2OC1=O (stereo not drawn)
inactive: Potency [1] | Potency [2] | Potency [3]

C=C1CCC2C(C)(C)CCC[C@]2(C)[C@H]1CC/C(C)=C/C(=O)O (stereo partly drawn)
inactive: Potency [1] | Potency [2] | Potency [3]

CC1(C)CC[C@]2(C(=O)O[C@@H]3O[C@H](CO)[C@@H](O)[C@H](O)[C@H]3O)CC[C@]3(C)C(=CCC4[C@@]5(C)CC[C@H](OC6OC(C(=O)O)C(OC7OC(CO)C(O)C(O)C7O)C(O)C6O)C(C)(C)C5CC[C@]43C)C2C1 (stereo partly drawn)
inactive: Potency [1] | activity change, negative = viability loss [2] -8.98% [at 9.23 µM] | activity change, negative = cell killing [3] -22.4% [at 9.23 µM]

COc1ccc(C2C(C(=O)O)C(C(=O)O)C2c2ccc(OC)cc2O[C@@H]2O[C@H](CO)[C@@H](O)[C@H](O)[C@H]2O)c(O[C@@H]2O[C@H](CO)[C@@H](O)[C@H](O)[C@H]2O)c1 (stereo partly drawn)
inactive: Potency [1] | Potency [2] | Potency [3]

COc1c(O[C@@H]2O[C@H](CO)[C@@H](O)[C@H](O)[C@H]2O)c(CCC(=O)O)cc2ccoc12
inactive: Potency [1] | Potency [2] | Potency [3]

CC(C)(O)C1CC=C(C(=O)OC[C@H]2O[C@@H](Oc3cc(C(=O)O)cc(O)c3O)[C@H](O)[C@@H](O)[C@@H]2O)CC1 (stereo partly drawn)
inactive: Potency [1] | Potency [2] | Potency [3]

CC(=O)/C=C/C1C(C)CC(O[C@@H]2O[C@H](CO)[C@@H](O)[C@H](O)[C@H]2O)CC1(C)C (stereo partly drawn)
inactive: Potency [1] | Potency [2] | Potency [3]

CC(C)C1(O)C=C2C(=O)CC3C(C)(C(=O)O)CCCC3(C)C2CC1 (stereo not drawn)
inactive: Potency [1] | Potency [2] | Potency [3]

CC(=O)O[C@@H]1[C@H](O[C@@H]2OC[C@](O)(CO)[C@H]2O)[C@@H](O[C@@H]2O[C@@H](C)[C@H](O)[C@@H](O[C@@H]3O[C@H](CO)[C@@H](O)[C@H](O)[C@H]3O)[C@H]2O)[C@H](OC(=O)[C@]23CCC(C)(C)C[C@H]2C2=CCC4[C@@]5(C)C[C@H](O)[C@H](O[C@@H]6O[C@H](C(=O)O)[C@@H](O)[C@H](O)[C@H]6O)[C@@](C)(C(=O)O)C5CC[C@@]4(C)[C@]2(C)CC3)O[C@@H]1C (stereo partly drawn)
inactive: activity change, negative = inhibition [1] 4.9% [at 12.4 µM] | activity change, negative = viability loss [2] 4.2% [at 9.23 µM] | outcome [3] inactive [at 9.23 µM]

COC(=O)c1cc(OC)cc(OC)c1C(=O)c1c(OC)cc2c(c1O)C1CCC(O)C(C)(O2)O1 (stereo not drawn)
inactive: Potency [1] | Potency [2] | Potency [3]

CC(=O)OCC1OC(O[C@H]2CC[C@]34C[C@]35CC(O)[C@]3(C)[C@@H]([C@H](C)CC/C=C(\C)C(=O)O)C(O)C[C@@]3(C)C5CC[C@H]4C2(C)C)C(O)C(O)C1OC1OCC(O)C(O)C1O (stereo partly drawn)
inactive: Potency [1] | activity change, negative = viability loss [2] -5.86% [at 9.23 µM] | activity change, negative = cell killing [3] -13.7% [at 9.23 µM]
